# Measured values: the supplement of paper PMC7156485
# System: TDF
# Assay: H1.0 immunofluorescence intensity relative to DMSO (% of DMSO); higher = stronger H1.0 induction, active = 120 or more
# Conditions: concentration: 10 µM; 24 h
# In short: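 HCC1569 and TDF cells (800 per well, 384-well plates, RPMI with 10% FBS) were treated with compounds at 10 µM for 24 h at 37 °C, in triplicate. Cells were fixed in 3.7% formaldehyde and stained with a rabbit anti-H1.0 antibody, an AlexaFluor 647 secondary and DAPI; six fields per well were imaged at ×10. H1.0 nuclear intensity or cell number is expressed as percent of the plate DMSO control, taking the median of replicates. HCC1569 values were smoothed for positional effects.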
# 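Further: TDF is a line of transformed human dermal fibroblasts of mesenchymal origin.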
row,SMILES,H1.0 immunofluorescence intensity
1,"CC=C1C2C=C(C)CC1(N)c1ccc(=O)[nH]c1C2 (single isomer, unassigned; (-)) [(-)-Huperazine]",98.9 (inactive)
2,CN1CCC(c2c(O)cc(O)c3c(=O)cc(-c4ccccc4Cl)oc23)C(O)C1 (stereo unspecified) [Alvocidib],132 (active)
3,COC1(NC(=O)CSCC#N)C(=O)N2C(C(=O)[O-])=C(CSc3nnnn3C)CSC21.[Na+] (stereo unspecified) [Cefmetazole sodium],91.2 (inactive)
4,"Cl.Cl.Cl.NCCC1CCCC(CCN)N1 (stereo unspecified) [MDL 26,630 trihydrochloride]",93.7 (inactive)
5,CC12CCC3c4ccc(O)cc4CCC3C1CCC2=O (stereo unspecified) [Estrone],96.7 (inactive)
6,COc1cc2c(cc1OC)-c1cc(=Nc3c(C)cc(C)cc3C)n(C)c(=O)n1CC2.Cl [Trequinsin.HCl],92.8 (inactive)
7,Cn1cc(C2=C(c3cn(CCCSC(=N)N)c4ccccc34)C(=O)NC2=O)c2ccccc21,113 (inactive)
8,O=C(O)C1=CC(=NNc2ccc(S(=O)(=O)Nc3ccccn3)cc2)C=CC1=O [Sulfasalazine],93 (inactive)
9,C#CCNCc1cc2cc(OCc3ccccc3)ccc2[nH]1 [N-((5-(benzyloxy)-1H-indol-2-yl)methyl)prop-2-yn-1-amine],96 (inactive)
10,O=C(COc1ccc(Cl)cc1)NC1CCC(NC(=O)COc2ccc(Cl)cc2)CC1 (stereo unspecified),90.5 (inactive)
11,O=C(O)C=CC(=O)O.c1cnc(N2CCN(Cc3ccc4c(c3)OCO4)CC2)nc1 [Piribedil maleate],93.8 (inactive)
